Assay results reported in PubChem BioAssay (NCATS).
Where “and” joins values, the source holds several entries; their conditions need not be identical. Equal values may be shown once. Results filed as inconclusive are left out. A call without a number means that no potency is given here. Calls of active or inactive are those of the source. Unless noted, calls come from the whole dose curve; as a rule, active = well fitted curve in the direction sought with a large enough effect; inconclusive = small, poorly fitted or top-dose-only effect, or another doubt; inactive = no such curve, though single readings can be large; an effect the other way counts as inactive or inconclusive.

How the values were obtained:
[1] = biological target: Voltage-gated inwardly rectifying potassium channel KCNH2 (Homo sapiens) (UniProt Q12809); experiment: qHTS Assay for Small Molecule Inhibitors of the Human hERG Channel Activity (AID 588834); conditions: U2OS BacMam hERG, FluxOR thallium flux fluorescence; series mostly up to 46.1 µM;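 note: lower thallium flux fluorescence means stronger hERG block; nearly all actives have a fitted effect of over 50% in size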; note: potency is the fitted concentration of half-maximal effect
Voltage-gated inwardly rectifying potassium channel KCNH2 (Homo sapiens), sequence (Q12809 whole entry, looked up): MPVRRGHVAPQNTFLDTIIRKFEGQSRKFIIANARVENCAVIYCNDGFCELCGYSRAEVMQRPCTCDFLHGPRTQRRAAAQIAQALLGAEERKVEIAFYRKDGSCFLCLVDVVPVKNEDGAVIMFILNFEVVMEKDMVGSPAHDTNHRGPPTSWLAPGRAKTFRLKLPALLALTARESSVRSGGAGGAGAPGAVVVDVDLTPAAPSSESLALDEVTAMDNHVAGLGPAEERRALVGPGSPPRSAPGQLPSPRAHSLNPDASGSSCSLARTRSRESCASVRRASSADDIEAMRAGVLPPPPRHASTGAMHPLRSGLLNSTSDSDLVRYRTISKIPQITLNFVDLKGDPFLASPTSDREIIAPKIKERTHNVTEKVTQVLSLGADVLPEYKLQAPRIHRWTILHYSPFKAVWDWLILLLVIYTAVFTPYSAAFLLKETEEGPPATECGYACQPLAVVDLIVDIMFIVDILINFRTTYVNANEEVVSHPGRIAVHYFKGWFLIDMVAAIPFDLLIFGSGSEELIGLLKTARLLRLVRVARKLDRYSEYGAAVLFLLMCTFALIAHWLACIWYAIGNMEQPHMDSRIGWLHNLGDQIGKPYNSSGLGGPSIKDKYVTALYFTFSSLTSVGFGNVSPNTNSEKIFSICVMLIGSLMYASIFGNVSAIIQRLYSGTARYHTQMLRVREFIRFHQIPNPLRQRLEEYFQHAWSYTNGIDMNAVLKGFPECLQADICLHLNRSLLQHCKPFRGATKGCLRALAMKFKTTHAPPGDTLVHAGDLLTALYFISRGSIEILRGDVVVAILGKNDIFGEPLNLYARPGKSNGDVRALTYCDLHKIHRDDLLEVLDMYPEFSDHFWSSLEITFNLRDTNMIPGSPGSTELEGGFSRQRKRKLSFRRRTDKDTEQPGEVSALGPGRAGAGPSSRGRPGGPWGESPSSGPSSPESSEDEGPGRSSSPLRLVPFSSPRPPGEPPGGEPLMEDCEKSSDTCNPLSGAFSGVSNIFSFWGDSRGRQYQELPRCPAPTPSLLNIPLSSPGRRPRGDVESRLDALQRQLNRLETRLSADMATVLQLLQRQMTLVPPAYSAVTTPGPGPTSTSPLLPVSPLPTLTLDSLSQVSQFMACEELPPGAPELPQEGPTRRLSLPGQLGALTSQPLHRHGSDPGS
How it was run: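 Step 1: BacMam hERG transduction of U2OS, 4 hrs RT. Step 2: overnight 37 °C, plate 2000 cells/well, 4 hr. Step 3: FluxOR load, compound 10 min, stimulate, read fluorescence.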

[2] = S16 Schwann cell PMP22 intronic element firefly luciferase assay (AID 624032); conditions: S16 rat Schwann cells, PMP22 element FLuc, 24 h; series mostly up to 57.5 µM; note: nearly all actives have a fitted effect of over 30% in size; note: potency is the fitted concentration of half-maximal effect
How it was run: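 Rat S16 Schwann cells stably carrying a PMP22 intronic element-driven Fluc reporter were seeded overnight, then exposed to compounds for 24 h at 37 °C. Luminescence was normalized to PTC124 (positive control) and DMSO (0% activity).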

[3] = S16 Schwann cell PMP22 intronic element beta-lactamase assay (AID 624044; calls by dose curve; note: nearly all actives have a fitted effect of over 15% in size; note: potency is the fitted concentration of half-maximal effect); conditions: S16 rat Schwann cells, PMP22 element beta-lactamase FRET, 24 h; series mostly up to 38.3 µM
How it was run: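 Beta-lactamase reporter under a PMP22 intronic regulatory element in stable S16 rat Schwann cells; 24 h compound exposure. 460 nm blue signal normalized between DMSO (0%) and potassium clavulanate, with 535 nm FRET tracking viability; curves classed by r2 and response.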

[4] = biological target: Glutaminase kidney isoform, mitochondrial (Homo sapiens) (UniProt O94925); experiment: qHTS for Inhibitors of Glutaminase (GLS): LOPAC Validation (AID 624146); conditions: glutaminase enzyme activity inhibition; series mostly up to 46.1 µM;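 note: glutamate product detected by oxidase and peroxidase coupled Amplex red fluorescence gain; nearly all actives have a fitted effect of over 60% in size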
Glutaminase kidney isoform, mitochondrial (Homo sapiens), sequence (O94925 whole entry, looked up, canonical isoform): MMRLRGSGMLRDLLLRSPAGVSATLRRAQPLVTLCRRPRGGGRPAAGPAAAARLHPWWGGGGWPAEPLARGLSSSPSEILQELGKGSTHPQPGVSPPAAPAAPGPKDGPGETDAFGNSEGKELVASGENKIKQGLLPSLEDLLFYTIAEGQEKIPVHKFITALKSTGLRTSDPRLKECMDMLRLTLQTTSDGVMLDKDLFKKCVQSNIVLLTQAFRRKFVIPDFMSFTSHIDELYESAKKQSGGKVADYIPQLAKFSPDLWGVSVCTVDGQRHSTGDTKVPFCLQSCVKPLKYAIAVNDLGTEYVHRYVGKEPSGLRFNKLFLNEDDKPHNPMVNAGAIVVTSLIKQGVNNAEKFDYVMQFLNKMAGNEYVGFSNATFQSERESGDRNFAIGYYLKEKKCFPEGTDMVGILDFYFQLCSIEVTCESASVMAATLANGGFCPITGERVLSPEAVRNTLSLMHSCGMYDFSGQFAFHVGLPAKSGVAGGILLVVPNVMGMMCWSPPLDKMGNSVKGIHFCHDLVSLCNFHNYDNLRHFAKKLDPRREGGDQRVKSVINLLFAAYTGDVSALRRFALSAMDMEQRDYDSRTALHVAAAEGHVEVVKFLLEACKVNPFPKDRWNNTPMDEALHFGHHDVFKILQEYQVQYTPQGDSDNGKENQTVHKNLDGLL
How it was run: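 Two-point fluorescence kinetic (t0, 30 min RT) for hKGA; glutamate detected via glutamate oxidase–HRP–Amplex Red. Substrate: 1 mM L-glutamine solution; buffer 45 mM KH2PO4, pH 8.2.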

[5] = biological target: Glucagon-like peptide 1 receptor (Homo sapiens) (UniProt P43220); experiment: qHTS of GLP-1 Receptor Agonists: LOPAC Validation (AID 624148); conditions: GLP-1R agonist cell assay; series mostly up to 46.1 µM;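 note: higher luminescence signal means agonism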
Glucagon-like peptide 1 receptor (Homo sapiens), sequence (P43220 whole entry, looked up): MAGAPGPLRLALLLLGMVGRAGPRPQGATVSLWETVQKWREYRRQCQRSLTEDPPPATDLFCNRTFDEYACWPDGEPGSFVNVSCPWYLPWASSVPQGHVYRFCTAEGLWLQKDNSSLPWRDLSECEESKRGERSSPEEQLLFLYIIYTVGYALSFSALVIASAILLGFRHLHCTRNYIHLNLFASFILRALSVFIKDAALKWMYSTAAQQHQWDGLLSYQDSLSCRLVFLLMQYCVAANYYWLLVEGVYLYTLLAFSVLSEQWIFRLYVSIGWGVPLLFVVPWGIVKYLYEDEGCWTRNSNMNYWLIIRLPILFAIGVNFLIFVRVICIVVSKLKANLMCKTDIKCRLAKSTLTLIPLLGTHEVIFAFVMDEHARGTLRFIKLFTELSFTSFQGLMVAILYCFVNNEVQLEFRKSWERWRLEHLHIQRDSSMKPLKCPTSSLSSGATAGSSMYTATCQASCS
How it was run: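 HEK293 cells stably co-expressing a cAMP-responsive luciferase reporter and a hypersensitive GLP-1R were plated 12 h at 37 °C and exposed to compounds for 4-6 hr at 37 °C, 5% CO2. Luminescence was read 12 min after adding detection reagent.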

[6] = qHTS of Nrf2 Activators: LOPAC Validation (AID 624149); conditions: Nrf2/ARE reporter cell assay; series mostly up to 46.1 µM
How it was run: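 AREc32_Fluc cells, 1000/well, OPTI-MEM + 5% FBS, o/n 37 deg C 5% CO2; compound pin-transfer, 24 hr 37 deg C; Steady-Glo 30 min RT, luminescence read.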

[7] = HTS Assay for Allosteric Antagonists of the Human D2 Dopamine Receptor: Hit Validation in HTRF (AID 624455); conditions: Cells stably expressing D1 dopamine receptor, inhibition mode; series mostly up to 46.1 µM
How it was run: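 HTRF read-out; cells stably expressing D1 receptor; hits scored for inhibition of D1-mediated response. Primary screen: calcium flux, force-coupled inducible Hek293 Trex D2 line, antagonism vs EC80 dopamine.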

[8] = S16 Schwann cell viability assay (CellTiter-Glo assay) (AID 624031); conditions: S16 rat Schwann cells viability, 24 h; series mostly up to 57.5 µM; note: nearly all actives have a fitted effect of over 70% in size; note: potency is the fitted concentration of half-maximal effect
How it was run: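 Native S16 rat Schwann cells, 500-750 cells/well in DMEM with 10% FBS, dosed with compound after overnight culture and incubated 24h at 37 degree Celsius/5% CO2. Viability by CellTiter-Glo luminescence; % activity normalized to no-cell wells and DMSO-treated cells.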

[9] = Cytotoxicity counterscreen for NFkB agonists and antagonists (AID 624476); conditions: NFkB reporter cell line viability counterscreen; series mostly up to 46.1 µM;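 note: cells exposed to compound for 48 hours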; note: potency is the fitted concentration of half-maximal effect
[10] = qHTS Assay for Identification of Small Molecule Antagonists for NFkB Signaling Pathway. (AID 624479; calls by dose curve;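 note: pathway stimulated with TNF alpha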; note: potency is the fitted concentration of half-maximal effect); conditions: NFkB pathway reporter cell assay, antagonist mode; series mostly up to 38.3 µM
[11] = Cell Proliferation Assay against the TMD8 Cell Line (AID 651645); conditions: TMD8 DLBCL cell line proliferation/viability; at 46.1 µM (top of the series) unless noted;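 note: cells exposed to compound for 48 h before reading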
How it was run: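 500 TMD8 cells/well, RPMI + Glutamax, no phenol red, 5% FBS; cpd added immediately; 48 h, 37C, 5% CO2; CellTiter-Glo, luminescence. Controls: DMSO = 100%, bortezomib 9.2 uM final = 0%.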

[12] = Cell Proliferation Assay against the HBL1 Cell Line (AID 651646); conditions: HBL1 DLBCL cells; at 46.1 µM (top of the series) unless noted;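 note: cells exposed to compound for 48 h before reading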
How it was run: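 After a 48 h incubation of 500 HBL1 cells/well in phenol red-free RPMI plus 5% FBS, relative luciferase units from CellTiter-Glo gave percent activity against DMSO and 9.2 uM bortezomib (final) controls.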

[13] = biological target: Luciferin 4-monooxygenase (Photinus pyralis) (UniProt P08659); experiment: Biochemical firefly luciferase enzyme assay for NPC (AID 624030); note: nearly all actives have a fitted effect of over 70% in size; note: potency is the fitted concentration of half-maximal effect; conditions: purified P. pyralis luciferase, luminescence, 5 min; series mostly up to 58.6 µM
Luciferin 4-monooxygenase (Photinus pyralis), sequence (P08659 whole entry, looked up): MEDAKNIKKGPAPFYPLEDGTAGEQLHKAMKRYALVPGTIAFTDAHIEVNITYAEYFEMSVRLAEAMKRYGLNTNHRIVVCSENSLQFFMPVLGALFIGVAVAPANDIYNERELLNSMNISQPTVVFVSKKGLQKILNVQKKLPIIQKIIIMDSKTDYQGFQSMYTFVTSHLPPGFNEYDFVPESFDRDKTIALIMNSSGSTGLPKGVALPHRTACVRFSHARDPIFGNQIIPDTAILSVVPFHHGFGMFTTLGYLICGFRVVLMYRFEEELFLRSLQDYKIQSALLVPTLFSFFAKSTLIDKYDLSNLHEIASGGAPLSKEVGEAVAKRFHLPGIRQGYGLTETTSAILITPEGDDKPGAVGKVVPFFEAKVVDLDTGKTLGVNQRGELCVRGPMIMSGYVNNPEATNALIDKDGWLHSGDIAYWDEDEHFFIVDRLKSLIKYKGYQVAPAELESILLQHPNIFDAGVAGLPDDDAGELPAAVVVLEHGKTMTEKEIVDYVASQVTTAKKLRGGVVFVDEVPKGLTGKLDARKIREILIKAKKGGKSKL
How it was run: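 Counter-screen for direct inhibition of the luciferase enzyme by approved-drug library compounds, run at 10 nM enzyme in 50 mM Tris acetate (final). Luminescence was read within 5 min of enzyme-buffer addition and normalized to PTC124 versus DMSO (0%).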

## O=c1cc(N2CCOCC2)oc2c(-c3ccccc3)cccc12
[1]
  Potency: inactive
[4]
  Potency: inactive
[5]
  outcome: inactive
[6]
  outcome: inactive
[7]
  outcome: inactive

## O=C(CS(=O)Cc1ccco1)NCC=CCOc1cc(CN2CCCCC2)ccn1 (stereo not drawn)
[1]
  Potency: inactive
[8]
  Potency: inactive
[2]
  Potency: inactive

## Oc1ccc(-c2nc(-c3ccc(F)cc3)c(-c3ccncc3)[nH]2)cc1
[1]
  Potency: inactive
[4]
  Potency: inactive
[5]
  outcome: inactive
[6]
  outcome: inactive
[7]
  outcome: inactive

## CC1(C)CCC(C)(C)c2cc(NC(=O)c3ccc(C(=O)O)cc3)ccc21
[1]
  Potency: inactive
[8]
  Potency: inactive
[2]
  Potency: 0.114 µM (active)
[3]
  Potency: inactive

## CN1C(C(=O)Nc2ccccn2)=C(O)c2sccc2S1(=O)=O
[1]
  Potency: inactive
[8]
  Potency: inactive
[2]
  Potency: inactive

## Oc1ccc(OCc2ccccc2)cc1
[1]
  Potency: inactive
[8]
  Potency: inactive
[2]
  Potency: inactive
[3]
  Potency: 6.73 µM (active)

## C[Se]CCC(N)C(=O)O (stereo not drawn)
[1]
  Potency: inactive
[8]
  Potency: inactive
[2]
  Potency: inactive
[3]
  Potency: inactive

## Nc1nc(OCc2ccccc2)c2[nH]cnc2n1
[1]
  Potency: inactive
[4]
  Potency: inactive
[5]
  outcome: inactive
[6]
  outcome: inactive
[7]
  outcome: inactive

## O=c1ccc2ccc(O)c(O)c2o1
[1]
  Potency: inactive
[5]
  outcome: inactive
[6]
  outcome: inactive
[7]
  outcome: inactive

## CN(c1nccc(=O)[nH]1)C1CCN(c2nc3ccccc3n2Cc2ccc(F)cc2)CC1
[1]
  Potency: 1.78 µM (active)
[2]
  Potency: inactive
[3]
  Potency: inactive

## O=C(O)c1cccnc1Nc1cccc(C(F)(F)F)c1
[1]
  Potency: inactive
[8]
  Potency: inactive
[2]
  Potency: inactive
[4]
  Potency: inactive
[5]
  outcome: inactive
[6]
  outcome: inactive
[7]
  outcome: inactive

## C[C@]12CCC(=O)C=C1CC[C@@H]1[C@H]2[C@@H](O)C[C@@]2(C)[C@H]1CC[C@]2(O)C(=O)CO
[1]
  Potency: inactive
[8]
  Potency: inactive
[2]
  Potency: inactive
[3]
  Potency: inactive

## O=C1c2ccccc2-c2n[nH]c3cccc1c23
[1]
  Potency: inactive
[8]
  Potency: inactive
[2]
  Potency: inactive
[3]
  Potency: inactive
[4]
  Potency: inactive
[5]
  outcome: inactive
[6]
  outcome: inactive
[7]
  outcome: inactive

## O=C(O)c1cn(-c2ccc(F)cc2)c2cc(N3CCNCC3)c(F)cc2c1=O
[1]
  Potency: inactive
[8]
  Potency: inactive
[2]
  Potency: inactive
[3]
  Potency: inactive

## CCOC(=O)C(C)Oc1cccc2c(=O)n(CC(=O)Nc3ccc4c(c3)OCCO4)ccc12 (stereo not drawn)
[4]
  Potency: inactive
[5]
  outcome: inactive
[6]
  outcome: inactive
[7]
  outcome: inactive
[9]
  Potency: inactive
[10]
  Potency: inactive
[11]
  viability (% of control): 109%
[12]
  viability, percent of control: 108%

## Nc1nc(N)c(N=O)c(OCC2CCCCC2)n1
[4]
  Potency: inactive
[5]
  outcome: inactive
[6]
  outcome: inactive
[7]
  outcome: inactive

## Cc1ccc(NC(=O)c2ccc(CN3CCN(C)CC3)cc2)cc1Nc1nccc(-c2cccnc2)n1
[2]
  Potency: inactive
[9]
  Potency: inactive
[11]
  viability (% of control): 48.3%
[12]
  viability, percent of control: 38%

## O=C1CCc2ccc(OCCCCN3CCN(c4cccc(Cl)c4Cl)CC3)cc2N1
[13]
  Potency: inactive
[8]
  Potency: 32.2 µM (active)
[2]
  Potency: 22.8 µM (active)
[3]
  Potency: inactive

## CN(C)CCc1c[nH]c2ccc(Cn3cncn3)cc12
[8]
  Potency: inactive
[2]
  Potency: inactive

## C[C@@H](N)C1CCC(C(=O)Nc2ccncc2)CC1 (stereo partly drawn)
[4]
  Potency: inactive
[5]
  outcome: inactive
[6]
  outcome: inactive
[9]
  Potency: inactive
[11]
  viability (% of control): 91.3%
[12]
  viability, percent of control: 95.4%

## CCOC(=O)C1=C(O)C(=O)N(Cc2ccccc2)C1
[9]
  Potency: inactive
[10]
  Potency: inactive
[11]
  viability (% of control): 104%
[12]
  viability, percent of control: 107%

## COc1cc(C(C)=O)ccc1OCCCN1CCC(c2noc3cc(F)ccc23)CC1
[13]
  Potency: inactive

## CC(C)c1ccc2c(c1)c(SC(C)(C)C)c(CC(C)(C)C(=O)O)n2Cc1ccc(Cl)cc1
[1]
  Potency: inactive
[5]
  outcome: inactive
[6]
  outcome: inactive
[7]
  outcome: inactive
[9]
  Potency: 8.33 µM (active)
[11]
  viability (% of control): 9.44%
[12]
  viability, percent of control: 8.87%

## COc1ccccc1N1CCN(CCN(C(=O)C2CCCCC2)c2ccccn2)CC1
[4]
  Potency: inactive
[5]
  outcome: inactive
[6]
  outcome: inactive
[7]
  outcome: inactive

## Cc1nccn1CC1CCc2c(c3ccccc3n2C)C1=O (stereo not drawn)
[13]
  Potency: inactive

## CC(C)[N+]1(C)[C@@H]2CC[C@H]1CC(OC(=O)C(CO)c1ccccc1)C2 (stereo partly drawn)
[13]
  Potency: inactive

## Cc1nc2n(c(=O)c1CCN1CCC(c3noc4cc(F)ccc34)CC1)CCCC2
[13]
  Potency: inactive
[8]
  Potency: inactive
[3]
  Potency: inactive

## Cc1cccc(-c2[nH]ncc2-c2ccc3ncccc3n2)n1
[9]
  Potency: inactive
[10]
  Potency: 13.7 µM (active)
[11]
  viability (% of control): 76.5% [at 92.2 µM]
[12]
  viability, percent of control: 116% [at 92.2 µM]

## Cc1nc(-c2ccc(OCC(C)C)c(C#N)c2)sc1C(=O)O
[13]
  Potency: 0.0361 µM (active)

## CCC1=C(C)CN(C(=O)NCCc2ccc(S(=O)(=O)NC(=O)NC3CCC(C)CC3)cc2)C1=O (stereo not drawn)
[8]
  Potency: inactive
[2]
  Potency: 32.2 µM (active)
[3]
  Potency: inactive
